Source: PubChem BioAssay (NCATS)
Several values for one entry are separate records, joined by “and”; a condition that tells them apart may be missing. Equal entries are not always repeated. Inconclusive results are not listed. Activity calls are given as the source filed them. Unless noted, calls come from the whole dose curve; as a rule, active = well fitted curve in the direction sought with a large enough effect; inconclusive = small, poorly fitted or top-dose-only effect, or another doubt; inactive = no such curve, though single readings can be large; an effect the other way counts as inactive or inconclusive.

What was measured:
[1] = qHTS Assay for Identifying Gametocytocidal Compounds (AID 743244); note: potency is the fitted concentration of half-maximal effect;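 for max response: % is set by controls: 0 for no effect and ±100 for the full control effect; actives lower the fluorescent signal which means gametocytes are killed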; conditions: P. falciparum 3D7 stage III-V gametocytes, alamarBlue, 72 h; max response: stronger effect = lower value
Procedure, shortened: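 Using 20,000 stage III–V 3D7 gametocytes per well, compounds were incubated 72 h under 37 °C/5% CO2. Viability was then assessed by 24 h alamarBlue reduction, measured fluorometrically at 525/598 nm.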

[2] = qHTS assay for cell viability of HEK293 cells (AID 743288); conditions: ATP luminescence (CellTiter-Glo), 18 h; max response: stronger effect = lower value; note: % is set by controls: 0 for no effect and ±100 for the full control effect; nearly all actives have a fitted effect of over 50% in size
Procedure, shortened: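 Readout is luciferase-coupled ATP content (CellTiter-Glo luminescence, 30 min room temperature) as a measure of metabolically competent cells. Parental HEK293 cells were plated 5 h or more before compound addition, then treated 18 h at 37 C.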

[3] = qHTS assay for measurement of the activity of small molecule inhibitors on Zika virus induced Caspase-3 activity in human iPSC derived neural progenitor cells (hNPCs) (AID 1224857); note: % of control where 0% means no effect; nearly all actives have a fitted effect of over 65% in size
Procedure, shortened: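 After overnight (16–20 h) culture at 350 cells/well, hNPCs get compound, then ZIKV 2 FFU/cell one hour later. Six hours on, Caspase-Glo 3/7 is added and luminescence measured.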

[4] = qHTS assay for measurement of the activity of small molecule inhibitors on Zika virus induced Caspase-3 activity in human astrocytoma cells (AID 1224859);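 note: plate controls were ZIKV-infected untreated cells for no effect and uninfected cells for full effect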
Procedure, shortened: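 Inhibition of Zika-induced caspase-3/7 activity: SNB-19 cells, 1 h compound pretreatment, ZIKV 2 FFU/cell for 6 h at 37 C, Caspase-Glo luminescence read-out.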

[5] = qHTS assay to identify small molecule inhibitors of chordoma cells - UCH-1 (AID 1259355); note: % is set by controls: 0 for no effect and ±100 for the full control effect; nearly all actives have a fitted effect of over 55% in size
Procedure, shortened: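 Screening used approved and investigational drugs in 15-point titration against 800 seeded cells per well. A fixed combination of auranofin with camptothecin, doxorubicin, rubitecan and topotecan followed compound addition, and growth was scored by CellTiter-Glo after 48hr.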

[6] = qHTS assay to identify small molecule inhibitors of chordoma cells - UCH-2 (AID 1259356); note: potency is the fitted concentration of half-maximal effect
[7] = P-glycoprotein substrates identified in KB-8-5-11 adenocarcinoma cell line, qHTS therapeutic library screen (AID 1346987); note: nearly all actives have a fitted effect of over 65% in size; note: potency is the fitted concentration of half-maximal effect
Procedure, shortened: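 In this qHTS, P-gp-rich KB-8-5-11 cells received library compounds across a concentration range. Viability was quantified by luminescence after 72 h at 37 degree C.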

[8] = molecular target: Atrial natriuretic peptide receptor 1 (Homo sapiens) (UniProt P16066); test: Natriuretic polypeptide receptor (hNpr1) antagonism - Pilot screen (AID 1347049; calls by dose curve;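 note: agonist-evoked cGMP luminescence read 20 min after hNppA addition; % is set by controls: 0 for no effect and ±100 for the full control effect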)
Sequence of Atrial natriuretic peptide receptor 1 (Homo sapiens) (P16066 whole entry, looked up): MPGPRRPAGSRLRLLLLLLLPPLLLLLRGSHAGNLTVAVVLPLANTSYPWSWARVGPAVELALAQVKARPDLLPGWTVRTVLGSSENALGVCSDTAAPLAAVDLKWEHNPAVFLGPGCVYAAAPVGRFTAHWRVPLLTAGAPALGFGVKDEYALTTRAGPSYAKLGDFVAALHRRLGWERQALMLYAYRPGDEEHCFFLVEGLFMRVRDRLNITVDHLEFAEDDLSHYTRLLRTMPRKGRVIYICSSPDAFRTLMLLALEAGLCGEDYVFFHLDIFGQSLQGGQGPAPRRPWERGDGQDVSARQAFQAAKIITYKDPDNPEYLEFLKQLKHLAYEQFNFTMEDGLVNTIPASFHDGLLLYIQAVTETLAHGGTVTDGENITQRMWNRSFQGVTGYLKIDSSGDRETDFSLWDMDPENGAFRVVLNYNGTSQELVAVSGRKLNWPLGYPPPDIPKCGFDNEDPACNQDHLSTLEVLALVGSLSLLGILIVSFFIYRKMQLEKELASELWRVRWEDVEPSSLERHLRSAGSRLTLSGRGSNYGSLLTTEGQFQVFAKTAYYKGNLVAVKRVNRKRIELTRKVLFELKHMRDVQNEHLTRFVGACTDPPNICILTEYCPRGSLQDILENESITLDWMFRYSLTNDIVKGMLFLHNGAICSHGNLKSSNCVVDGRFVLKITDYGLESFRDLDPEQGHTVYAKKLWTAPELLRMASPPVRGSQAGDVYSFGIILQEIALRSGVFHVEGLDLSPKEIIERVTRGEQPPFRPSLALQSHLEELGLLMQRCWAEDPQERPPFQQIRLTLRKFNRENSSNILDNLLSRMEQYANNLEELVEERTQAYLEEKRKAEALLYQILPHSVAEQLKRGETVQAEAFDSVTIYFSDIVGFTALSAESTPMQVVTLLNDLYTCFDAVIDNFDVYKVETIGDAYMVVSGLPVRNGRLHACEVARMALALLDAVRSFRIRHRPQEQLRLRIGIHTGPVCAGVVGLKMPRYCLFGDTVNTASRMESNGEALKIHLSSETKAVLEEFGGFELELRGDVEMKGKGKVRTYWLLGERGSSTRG
Procedure, shortened: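 cGMP-sensor HEK293/hNpr1 cells, 1500/well, plated overnight at 37C. 2% GloSensor reagent, 2 h RT. Compound (23 nL pin transfer) 30 min RT, baseline luminescence pre-read. 0.1 nM hNppA, 20 min RT, post-read.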

[9] = Natriuretic polypeptide receptor (hNpr1) antagonism - Pilot counterscreen GloSensor control cell line (AID 1347045; calls by dose curve; note: % is set by controls: 0 for no effect and ±100 for the full control effect)
Procedure, shortened: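 HEK293 cGMP-sensor cells; 2% GloSensor reagent 2 h RT; LOPAC compounds in 1:5 titrations 30-50 min; 50 uM SNP 20 min; luminescence pre-read and post-read.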

[10] = qHTS profiling of the MIPE4 collection as inhibitors of Plasmodium falciparum (3D7) proliferation (AID 743344; call rule not given here;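 note: scaled between DMSO vehicle wells and 0.29 µM artemisinin as full inhibition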); conditions: P. falciparum 3D7 in erythrocytes, SYBR Green DNA fluorescence, 72 h; at 28.5 µM (top of the series)
Procedure, shortened: (§1)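 Parasite DNA was quantified by SYBR Green I fluorescence (ex 485, em 535 nm) after overnight lysis in saponin/Triton buffer at room temperature. Cultures at 0.3% parasitemia and 2.5% hematocrit were first exposed to compound for 72 h at 37 C; signals were normalised to artemisinin (0.29 uM) and vehicle wells.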

[11] = qHTS profiling of the MIPE4 collection as inhibitors of Plasmodium falciparum (DD2) proliferation (AID 743345; call rule not given here); conditions: P. falciparum Dd2 in erythrocytes, SYBR Green DNA, 72 h; at 28.5 µM (top of the series)
Procedure, shortened: as §1

[12] = qHTS profiling of the MIPE4 collection as inhibitors of Plasmodium falciparum (DD2) proliferation (Rep 2) (AID 743346; call rule not given here); conditions: P. falciparum Dd2 in erythrocytes, SYBR Green DNA, 72 h; at 28.5 µM (top of the series)
Procedure, shortened: as §1

[13] = qHTS profiling of the MIPE4 collection as inhibitors of Plasmodium falciparum (HB3) proliferation (AID 743347; call rule not given here;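 note: plate controls were DMSO vehicle wells for no effect and artemisinin wells for full effect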); conditions: P. falciparum HB3 in erythrocytes, SYBR Green DNA, 72 h; at 28.5 µM (top of the series)
Procedure, shortened: as §1

[14] = qHTS profiling for inhibitors of Plasmodium falciparum (3D7) proliferation (AID 743322; call rule not given here;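 note: infected erythrocytes exposed to compound for 72 h before lysis; 100% = DMSO vehicle wells and 0% = 0.29 µM artemisinin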); conditions: P. falciparum 3D7 proliferation; at 28.7 µM (top of the series) unless noted
Procedure, shortened: as §1

[15] = qHTS profiling for inhibitors of Plasmodium falciparum (DD2) proliferation (AID 743323; call rule not given here); conditions: lower = more inhibition; at 28.7 µM (top of the series) unless noted
Procedure, shortened: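 Parasite DNA quantified by SYBR Green fluorescence (ex 485, em 535 nm) after saponin/Triton lysis and overnight dark incubation. Cultures: 0.3% parasitemia, 2.5% hematocrit, 72 h, 37 C; data scaled between DMSO and 0.29 uM artemisinin.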

[16] = qHTS profiling for inhibitors of Plasmodium falciparum (HB3) proliferation (AID 743324); conditions: Plasmodium falciparum HB3 blood-stage proliferation; at 28.7 µM (top of the series);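 note: 100% = DMSO vehicle wells and 0% = artemisinin-treated control wells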
Procedure, shortened: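 SYBR Green fluorescence (485 ex/535 em) of lysed cultures, incubated overnight at room temperature in the dark, quantifies parasite DNA. Infected erythrocytes at 0.3% parasitemia and 2.5% hematocrit were exposed 72 h; values normalized to DMSO and 0.29 uM artemisinin controls.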

[17] = Identifying Small Molecule Inhibitors of Pancreatic Cancer Stem Cells (A2780, Spheroid) (AID 1259357); conditions: A2780 spheroid viability;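 note: spheroids pre-formed over 14 days in stem cell medium on hydrogel; potency is the fitted concentration of half-maximal effect; compound exposure lasted 48 h before the ATP luminescence read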
Procedure, shortened: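 Spheroids grown 14 days in stem cell media on hydrogel-coated nonadherent plates; 2D lines seeded directly. Compounds added after 4 h attachment, 48 h at 37C, 5% CO2; CellTiter-Glo luminescence normalized to DMSO (no inhibition) and no-cell wells (full inhibition).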

[18] = Identifying Small Molecule Inhibitors of Pancreatic Cancer Stem Cells (A278, Adherent) (AID 1259361);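 note: viability read after 48 h compound exposure; nearly all actives have a fitted effect of over 35% in size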
Procedure, shortened: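 Endpoint: ATP-based luminescence, 48 h drug exposure. Bortezomib at 9.2 uM final as full-kill control; DMSO vehicle as negative control; activity normalized between vehicle and cell-free wells.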

[19] = Identifying Small Molecule Inhibitors of Pancreatic Cancer Stem Cells (Panc1, Adherent) (AID 1259362);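 note: compound exposure lasted 48 h before the viability read; plate controls were DMSO-treated cells for no effect and cell-free media wells for full effect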
Procedure, shortened: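 Adherent (2D) versus sphere (3D) formats; spheres generated 14 d in SCM beforehand. Compound transferred by pin tool after 4 h, 48 h incubation, CellTiter-Glo endpoint.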

C[C@]12CCC(=O)C=C1CC[C@@H]1[C@@H]2C(=O)C[C@@]2(C)[C@H]1CC[C@]2(O)C(=O)CO
inactive: max response [1] -0.251% and -12.4% | max response [2] -1.33% | outcome [3] | outcome [4] | Potency [5] | Potency [6] | Potency [7]

c1cc(CN2CCCCC2)cc(OCCCNc2nc3ccccc3s2)c1
inactive: max response [1] -9.42% | outcome [3] | outcome [4] | Potency [5] | Potency [6] | Potency [8]
active: Potency [7] 14.6 µM

Cc1ccc(/C(=C\CN2CCCC2)c2ccccn2)cc1
inactive: max response [1] 24.5% and 21.6% | outcome [3] | outcome [4] | Potency [5] | Potency [6] | Potency [9] | Potency [8]

CCCN(CCC)C(=O)C(CCC(=O)O)NC(=O)c1ccccc1 (stereo not drawn)
inactive: max response [1] 9.09% and 23.8% | outcome [3] | outcome [4] | Potency [5] | Potency [6] | Potency [7] | Potency [9]

COCCOC(=O)C1=C(C)NC(C)=C(C(=O)OC(C)C)C1c1cccc([N+](=O)[O-])c1 (stereo not drawn)
inactive: max response [1] 18.6% and 13.2% | outcome [3] | outcome [4] | Potency [5] | Potency [6] | Potency [9] | Potency [8]

C[C@]12C=CC(=O)C=C1CC[C@H]1[C@@H]3C[C@@H](O)[C@](O)(C(=O)CO)[C@@]3(C)C[C@H](O)[C@@]12F
inactive: max response [1] 20.4% and -3.94% | max response [2] -7.12% | outcome [3] | outcome [4] | Potency [6] | Potency [7] | Potency [8]

O=C1NCN(c2ccccc2)C12CCN(CCCC(c1ccc(F)cc1)c1ccc(F)cc1)CC2
active: Potency [1] 10 µM | Potency [6] 25.9 µM | Potency [7] 14.6 µM
5.05%: parasite growth, % of DMSO control [10]
9.4%: parasite growth remaining, % of DMSO control (lower = more inhibition) [11]
4.02%: growth, % of control [13]
11.8%: parasite growth, % of control (lower = inhibition) [12]
inactive: outcome [3] | outcome [4] | Potency [8]

O=C(O)CN(CCOCCOCCN(CC(=O)O)CC(=O)O)CC(=O)O
inactive: max response [1] -5.05% and 25.1% | outcome [3] | outcome [4] | Potency [6] | Potency [7] | Potency [9] | Potency [8]

CCN1CCC[C@H]1CNC(=O)c1c(O)c(Cl)cc(Cl)c1OC
inactive: max response [1] 5.28% and 32.3% | outcome [3] | outcome [4] | Potency [6] | Potency [7] | Potency [9]

CCCN(CCC)CCc1cccc2c1CC(=O)N2
inactive: max response [1] 3.57% and 20.6% | outcome [3] | outcome [4] | Potency [6] | Potency [7] | Potency [9] | Potency [8]

COc1cc(C(=O)OCCCN2CCCN(CCCOC(=O)c3cc(OC)c(OC)c(OC)c3)CC2)cc(OC)c1OC
inactive: max response [1] -8.17% and 18.7% | outcome [3] | outcome [4] | Potency [6] | Potency [9] | Potency [8]

Nc1ncn([C@@H]2O[C@H](CO)[C@@H](O)[C@H]2O)c(=O)n1
121%: activity, percent of control [15]
103%: remaining parasite growth % (stronger effect = lower value) [14]
inactive: max response [1] -3.69% and 12.2% | outcome [3] | outcome [4] | Potency [6] | outcome [19] | Potency [9] | Potency [8]
137%: remaining proliferation (% of control), lower = more inhibition [16]
active: Potency [17] 16.6 µM | IC50 (viability decrease) [18] 2.35 µM | Potency [7] 8.2 µM

CO[C@@]1(NC(=O)CSCC#N)C(=O)N2C(C(=O)O)=C(CSc3nnnn3C)CS[C@@H]21
inactive: max response [1] 0.458% and 21.8% | outcome [3] | outcome [4] | Potency [6] | Potency [7] | Potency [9]

COc1ccc(CN(CCN(C)C)c2ccccn2)cc1
inactive: max response [1] -1.15% and 9.8% | max response [2] -9.66% | outcome [3] | outcome [4] | Potency [6] | Potency [7] | Potency [9]

COC(=O)C1=C(C)NC(C)=C(C(=O)OC(C)(C)CN(C)CCC(c2ccccc2)c2ccccc2)C1c1cccc([N+](=O)[O-])c1 (stereo not drawn)
inactive: max response [1] 7.33% and 12.6% | outcome [3] | outcome [4] | Potency [6] | Potency [8]
active: Potency [7] 9.2 µM

CCCCNC(=O)NS(=O)(=O)c1ccc(C)cc1
inactive: max response [1] 0.702% and 32.7% | max response [2] 2.43% and -13.2% | outcome [3] | outcome [4] | Potency [6] | Potency [9]

CN(C)CCCN1c2ccccc2Sc2ccc(C(F)(F)F)cc21
inactive: outcome [3] | outcome [4] | Potency [6] | Potency [8]

CN1CCN(CC(=O)N2c3ccccc3C(=O)Nc3cccnc32)CC1
inactive: max response [1] 0.314% and 3.31% | outcome [3] | outcome [4] | Potency [6] | Potency [9]

COc1ccc([C@@H]2Sc3ccccc3N(CCN(C)C)C(=O)[C@@H]2OC(C)=O)cc1
inactive: max response [1] -3.45% | outcome [4] | Potency [5] | Potency [6] | Potency [9] | Potency [8]
active: Potency [7] 20.6 µM

CC(C)[N+](C)(CCOC(=O)C1c2ccccc2Oc2ccccc21)C(C)C
inactive: max response [1] -5.05% and 11.3% | outcome [3] | outcome [4] | Potency [6] | Potency [7] | Potency [9]

C[C@]12CC[C@@H]3c4ccc(O)cc4C[C@@H](CCCCCCCCCS(=O)CCCC(F)(F)C(F)(F)F)[C@H]3[C@@H]1CC[C@@H]2O (stereo partly drawn)
inactive: outcome [3] | outcome [4] | Potency [6] | Potency [7] | Potency [9] | Potency [8]

OCCN1CCN(CC/C=C2/c3ccccc3Sc3ccc(C(F)(F)F)cc32)CC1
active: Potency [7] 18.4 µM
inactive: outcome [3] | outcome [4] | Potency [6] | Potency [8]

Brc1c(NC2=NCCN2)ccc2nccnc12
inactive: max response [1] -8.09% and 19.7% | outcome [3] | outcome [4] | Potency [6] | Potency [7] | Potency [9] | Potency [8]

Nc1c2c(nc3ccccc13)CCCC2O (stereo not drawn)
inactive: max response [1] -3.49% and -6.56% | outcome [3] | outcome [4] | Potency [6] | Potency [7] | Potency [9] | Potency [8]
